This is one part of a sample in which hits are shown more often than they occur.
Vaccinia pol inh: vaccinia E9 polymerase processive synthesis inhibitors, primary screen, biochemical, absorbance | normalized absorbance, % (no concentration beside the values) | Vaccinia virus DNA polymerase (E9) processive complex | AID 493162, 2011 | 46,000 tested, 0.94% active | in vitro processive DNA synthesis, absorbance read-out; hits give low values; in the data active = normalized absorbance mostly below about 85%, no sharp cut-off; inactive = mostly above about 86%
Large screens that a line does not name were inactive.

CCOC(=O)c1c(C)oc2c1c(CN1CCN(C)CC1)c(O)c1ccccc12	none
Nc1nccc(-c2ccc(Oc3ccc(Cl)cc3)cc2Cl)n1	Vaccinia pol inh 76.4
O=C1CC(c2ccccc2)SC(c2ccccc2)C1 (centres undefined)	none
C=CCN(CC=C)c1nn[nH]n1	Vaccinia pol inh 60
Fc1ccc(-n2cc(-c3ccccc3)c3c(NCCC4=CCCCC4)ncnc32)cc1	none
CCc1ccc(Nc2c3c(nc4ccccc24)CCCC3)cc1	none
Cc1ccc(C(=O)COC(=O)c2c(F)cccc2F)cc1	none
COc1ccc(S(=O)(=O)NCc2ccc(C(=O)NC3CCCCC3C)cc2)cc1 (centres undefined)	none
COc1ccc(NC(C)=O)cc1C	none
N#CCNC(=O)c1cc2nc(-c3cccs3)cc(C(F)(F)F)n2n1	none
COc1ccc(Nc2nc(N3CCN(CCO)CC3)nc3c2cnn3C)cc1Cl	Vaccinia pol inh 38
CCn1c(=O)c2cc(C(=O)NCCCN3CCCCCC3)sc2c2ccccc21	none
Cc1nc2cc(C(F)(F)F)ccc2s1	none
CCN1CCN(c2cc(C)c3cc(NC(=S)NCc4ccc(C)cc4)ccc3n2)CC1	none
COc1ccc2c(c1)c1c3n2CCN=C3N(C)CC1	Vaccinia pol inh 58
CCOC(=O)c1cc(C#N)c(Cl)nc1-c1ccccc1	none
Cc1ccc(C(=O)CSc2nc(C(F)(F)F)cc(=O)n2-c2ccccc2)cc1	none
COc1ccc(C2=C(C#N)C(=O)OC2)cc1	none
CC(=O)N(C(C)=O)c1nccc(-c2c(-c3ccccc3)noc2C)n1	none
COc1ccc(-c2cc(=Nc3ccc(OC)c(OC)c3)c3ccccc3o2)cc1	none
CCc1nnc(SCc2ccccc2)c2cc3occc3n12	none
O=C(O)CCC(=O)Nc1cccc(-c2nc3ccccc3[nH]2)c1	none
CCOC(=O)c1sc(NC(=O)CSc2ccc(C)cc2)nc1C	none
COC(=O)c1cc2c(Cl)nc3ccc(C)cc3c2s1	none

Screens from PubChem.
